# According to PubChem BioAssay (NCATS):
# Several values for one entry are separate records, joined by “and”; a condition that tells them apart may be missing. Equal entries are not always repeated. Inconclusive results are not listed. Values without a mark were called inactive. Activity calls are given as the source filed them. Calls come from the whole dose curve; as a rule, active = well fitted curve in the direction sought with a large enough effect; inconclusive = small, poorly fitted or top-dose-only effect, or another doubt; inactive = no such curve, though single readings can be large; an effect the other way counts as inactive or inconclusive.
# Columns and labels:
# [1] = molecular target: Cellular tumor antigen p53 (Homo sapiens) (UniProt P04637); assay: Primary qHTS for small molecule compounds that upregulate eGFP-tagged delta133p53alpha (in N-terminal) cells. (AID 2060322); conditions: NCI-H358 eGFP-delta133p53alpha fluorescence, 24 h; activation: stronger effect = higher value; note: nearly all actives have a fitted effect of over 75% in size; note: potency is the fitted concentration of half-maximal effect;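 for activation: series mostly up to about 56 µM; 0% = DMSO vehicle and 100% = reference activator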
# Chain of Cellular tumor antigen p53 (Homo sapiens) (P04637 whole entry, looked up): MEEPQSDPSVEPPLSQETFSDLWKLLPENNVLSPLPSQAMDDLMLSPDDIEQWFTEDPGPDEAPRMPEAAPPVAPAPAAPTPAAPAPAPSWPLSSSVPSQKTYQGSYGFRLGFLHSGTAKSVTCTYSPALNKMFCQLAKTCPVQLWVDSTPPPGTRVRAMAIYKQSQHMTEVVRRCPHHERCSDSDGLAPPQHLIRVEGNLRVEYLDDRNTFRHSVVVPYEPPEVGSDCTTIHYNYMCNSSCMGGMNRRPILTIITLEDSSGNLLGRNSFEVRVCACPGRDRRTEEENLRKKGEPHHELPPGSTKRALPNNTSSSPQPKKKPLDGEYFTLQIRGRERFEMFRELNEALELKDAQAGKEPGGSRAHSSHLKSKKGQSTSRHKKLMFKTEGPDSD
# In short: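 NCI-H358 cells pre-induced 24 h with 10 ng/ml doxycycline to express N-terminal eGFP-delta133p53alpha, then dosed 24 h at 37C without doxycycline; fixed, Hoechst-stained, GFP intensity by laser scanning cytometry, normalized to DMSO (0%) and 57.5 uM 5-azacytidine (100%).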
# [2] = molecular target: Aldehyde dehydrogenase, mitochondrial (Homo sapiens) (UniProt P05091); assay: qHTS for Inhibitors of the Aldehyde Dehydrogenase Family (ALDH2) Primary screen (AID 2061308);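 note: plate controls were vehicle for no effect and reference inhibitor for full effect; nearly all actives have a fitted effect of over 55% in size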
# [3] = molecular target: Retinaldehyde dehydrogenase 3 (Homo sapiens) (UniProt P47895); assay: qHTS for Inhibitors of the Aldehyde Dehydrogenase Family (ALDH1A3) Primary screen (AID 2061315);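 note: plate controls were DMSO vehicle for no effect and reference inhibitor for full effect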
# [4] = BET inhibitor-based combinations targeting novel dependencies in MECOM-rearranged (r) AML: OCI-AML3 cell line (AID 2202232); conditions: Potency: OCI-AML3 viability; note: nearly all actives have a fitted effect of over 35% in size; note: potency is the fitted concentration of half-maximal effect
# In short: (§1)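 A 48 hr incubation preceded viability reading by CellTiter-Glo, with 15 min room-temperature development. Dose series had 11 points; normalization used DMSO and empty wells; AUC was computed and mean-centered per line as Z-AUC.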
# [5] = BET inhibitor-based combinations targeting novel dependencies in MECOM-rearranged (r) AML: UCSD-AML1 cell line (AID 2202235); note: nearly all actives have a fitted effect of over 40% in size; note: potency is the fitted concentration of half-maximal effect
# In short: (§2)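 Each compound is tested in an 11-point concentration series against 500 seeded cells/well for 48 hr. The luminescent viability signal is normalized to DMSO and blank wells, then reduced to AUC and a cell-line-centred Z-AUC.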
# [6] = BET inhibitor-based combinations targeting novel dependencies in MECOM-rearranged (r) AML: AML-194 cell line (AID 2202237; note: nearly all actives have a fitted effect of over 40% in size; note: potency is the fitted concentration of half-maximal effect)
# In short: as §1
# [7] = BET inhibitor-based combinations targeting novel dependencies in MECOM-rearranged (r) AML: MV-4-11 cell line (AID 2202233); note: potency is the fitted concentration of half-maximal effect; nearly all actives have a fitted effect of over 45% in size
# In short: as §2
# [8] = BET inhibitor-based combinations targeting novel dependencies in MECOM-rearranged (r) AML: HNT-34 cell line (AID 2202234); note: potency is the fitted concentration of half-maximal effect; nearly all actives have a fitted effect of over 35% in size
# In short: as §2
# [9] = BET inhibitor-based combinations targeting novel dependencies in MECOM-rearranged (r) AML: AML-191 cell line (AID 2202236; note: potency is the fitted concentration of half-maximal effect; nearly all actives have a fitted effect of over 35% in size)
# In short: as §1
SMILES,activation [1],Potency [2],Potency [3],Potency [4],Potency [5],Potency [6],Potency [7],Potency [1],Potency [8],Potency [9]
O=C(O)c1ccc(O)c2ncc(N3CCOCC3)cc12,22.8%,inactive,inactive,inactive,inactive,inactive,,,,
CC(=O)O[C@]1(C(C)=O)CC[C@H]2[C@@H]3C[C@H](C)C4=CC(=O)CC[C@]4(C)[C@H]3CC[C@@]21C,-7.53% and -21%,inactive,inactive,14.8 µM (active),10.5 µM (active),9.34 µM (active),18.6 µM (active),,,
CS(=O)(=O)CCNCc1ccc(-c2ccc3ncnc(Nc4ccc(OCc5cccc(F)c5)c(Cl)c4)c3c2)o1,,inactive,inactive,,inactive,,18.6 µM (active),26.9 µM (active),3.72 µM (active),26.3 µM (active)
COc1nccc(-c2c(-c3ccc(F)cc3)ncn2C2CCC(O)CC2)n1 (stereo not drawn),22% and -24.1%,inactive,inactive,18.6 µM (active),,inactive,,,,18.6 µM (active)
COc1cc2ncnc(-n3nc(-c4ccccn4)nc3N)c2cc1OC,13.4%,inactive,inactive,,4.68 µM (active),,1.48 µM (active),,2.35 µM (active),4.17 µM (active)
